Experimental data published in PubChem BioAssay (EPA / NIEHS).
Where “and” joins values, the source holds several entries; their conditions need not be identical. Equal entries are not always repeated. Records with an inconclusive call do not appear. Calls of active or inactive are those of the source. The calls were made as follows, unless noted: active = hit-call score of the fitted dose curve at least 0.9, where 1 is the maximum; inconclusive = response in the unintended direction; inactive = score below 0.9.

Tests used:
[1] = molecular target: Retinoic acid receptor RXR-alpha (Homo sapiens) (UniProt P19793); test: OT_NURR1_NURR1RXRa_1440: Odyssey Thera (OT) 24-hour HEK293T Protein Complementation Assay for Nurr1/retinoid X receptor (RXR) (AID 2283386)
Chain of Retinoic acid receptor RXR-alpha (Homo sapiens) (P19793 whole entry, looked up, the tested form may be a part): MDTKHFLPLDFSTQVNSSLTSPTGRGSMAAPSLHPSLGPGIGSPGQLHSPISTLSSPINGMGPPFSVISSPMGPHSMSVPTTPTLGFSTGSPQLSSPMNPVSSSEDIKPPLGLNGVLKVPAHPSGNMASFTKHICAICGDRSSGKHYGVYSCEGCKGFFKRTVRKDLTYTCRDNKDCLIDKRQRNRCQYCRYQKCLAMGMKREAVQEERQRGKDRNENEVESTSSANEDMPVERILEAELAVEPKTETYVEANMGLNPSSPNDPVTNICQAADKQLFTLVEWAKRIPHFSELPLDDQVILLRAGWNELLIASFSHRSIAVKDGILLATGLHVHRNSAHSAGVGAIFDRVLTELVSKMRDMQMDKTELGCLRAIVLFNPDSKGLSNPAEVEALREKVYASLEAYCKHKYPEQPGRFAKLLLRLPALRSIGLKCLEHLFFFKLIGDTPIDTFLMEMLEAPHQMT
Outline: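 Interaction of Nurr1 with RXRα brings fused reporter fragments together in human HEK293T cells, restoring a functional reporter. Fluorescence intensity is measured 24 h after chemical treatment, and values are analysed in the positive direction against DMSO.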

[2] = molecular target: Peroxisome proliferator-activated receptor gamma (Homo sapiens) (UniProt P37231); test: OT_PPARg_PPARgSRC1_0480: Odyssey Thera (OT) 8-hour Protein-Complementation Assay for Peroxisome Proliferator-activated Receptor Gamma / SRC-1 Co-activator (AID 2283387)
Chain of Peroxisome proliferator-activated receptor gamma (Homo sapiens) (P37231 whole entry, looked up, the tested form may be a part): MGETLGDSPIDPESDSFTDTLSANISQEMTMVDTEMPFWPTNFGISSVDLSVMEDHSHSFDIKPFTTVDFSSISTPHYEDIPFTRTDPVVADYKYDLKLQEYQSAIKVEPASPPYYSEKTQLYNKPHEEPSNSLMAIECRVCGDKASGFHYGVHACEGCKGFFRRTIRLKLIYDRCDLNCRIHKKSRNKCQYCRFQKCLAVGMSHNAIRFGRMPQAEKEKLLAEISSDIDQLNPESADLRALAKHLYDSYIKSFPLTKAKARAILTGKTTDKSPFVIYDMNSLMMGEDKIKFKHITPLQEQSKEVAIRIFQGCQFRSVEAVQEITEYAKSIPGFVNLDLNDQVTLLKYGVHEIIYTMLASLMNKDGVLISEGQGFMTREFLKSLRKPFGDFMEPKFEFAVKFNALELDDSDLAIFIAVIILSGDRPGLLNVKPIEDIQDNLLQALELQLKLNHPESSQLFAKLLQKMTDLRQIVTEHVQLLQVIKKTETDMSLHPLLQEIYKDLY
Outline: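 HEK293T transiently transfected with PPARg and SRC-1 fused to Venus YFP fragments, compounds 8 h at 37C. Fixed, Draq5-stained cells imaged; nuclear/cytoplasmic 488 nm fluorescence ratio over at least 350 cells per image; gain fitted versus DMSO.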

[3] = molecular target: Peroxisome proliferator-activated receptor gamma (Homo sapiens) (UniProt P37231); test: OT_PPARg_PPARgSRC1_1440: Odyssey Thera (OT) 24-hour Protein-Complementation Assay for Peroxisome Proliferator-activated Receptor Gamma/ SRC-1 Co-activator (AID 2283388)
Outline: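 HEK293T cells transiently transfected with PPARg and SRC-1 fused via (Gly4Ser)2 linker to split Venus YFP fragments (IFP1/IFP2) were dosed 24 h; fixed, Draq5-stained, imaged at 488/635 nm; nuclear/cytoplasmic fluorescence ratio scored versus DMSO baseline, gain-of-signal.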

[4] = CEETOX_H295R_11DCORT: CeeTox H295R High-throughput Steroidogenesis Assay for 11-Deoxycortisol (11DCORT) (AID 2283432; active = hit-call score of the fitted dose curve at least 0.9, where 1 is the maximum; inactive = score below 0.9;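 as to AC50: human adrenal H295R cells prestimulated with 10 µM forskolin for 48 h; 11-deoxycortisol secreted into the medium measured by LC-MS/MS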); conditions: actives raise or lower the signal
Outline: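 H295R cells prestimulated 48 h with 10 uM forskolin, then exposed 48 h to chemical in 0.1% DMSO. 11-Deoxycortisol in medium quantified by HPLC-MS/MS after MTBE extraction; bidirectional fit versus DMSO. MTT viability read in same wells.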

[5] = CEETOX_H295R_OHPREG: CeeTox H295R High-throughput Steroidogenesis Assay for OH-Pregnenolone (OHPREG) (AID 2283434; active = hit-call score of the fitted dose curve at least 0.9, where 1 is the maximum; inactive = score below 0.9); conditions: actives raise or lower the signal
Outline: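 Hormone levels in spent medium were measured by tandem mass spectrometry following liquid-liquid extraction. Cells (H295R) had been forskolin-stimulated (10 uM, 48 h) before a 48 h chemical exposure at 0.1% DMSO, with activity fitted in both directions against DMSO.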

[6] = CEETOX_H295R_OHPROG: CeeTox H295R High-throughput Steroidogenesis Assay for OH-Progesterone (OHPROG) (AID 2283435; active = hit-call score of the fitted dose curve at least 0.9, where 1 is the maximum; inactive = score below 0.9;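 as to AC50: human adrenal H295R cells primed 48 h with 10 µM forskolin; 17alpha-hydroxyprogesterone secreted into medium measured by HPLC-MS/MS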); conditions: actives raise or lower the signal
Outline: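 H295R, 10 uM forskolin prestim 48 h; cmpd in 0.1% DMSO 48 h; medium MTBE-extracted, HPLC-MS/MS for OH-progesterone; 7-pt std curve; bidirectional fit vs DMSO; MTT viability, chemicals diluted until viability >/=70%.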

[7] = CEETOX_H295R_CORTIC: CeeTox H295R High-throughput Steroidogenesis Assay for Corticosterone (CORTIC) (AID 2283437; active = hit-call score of the fitted dose curve at least 0.9, where 1 is the maximum; inactive = score below 0.9;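 also: corticosterone secreted into medium quantified by mass spectrometry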;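 as to AC50: human H295R adrenal cells prestimulated with forskolin before chemical exposure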); conditions: actives raise or lower the signal
Outline: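 Corticosterone secreted into medium is measured by reverse-phase HPLC with tandem MS following liquid-liquid extraction. Cells are forskolin-stimulated (10 uM, 48 h) before 48 h test exposure; activity fitted in both directions against DMSO.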

[8] = CEETOX_H295R_CORTISOL: CeeTox H295R High-throughput Steroidogenesis Assay for Cortisol (AID 2283438; active = hit-call score of the fitted dose curve at least 0.9, where 1 is the maximum; inactive = score below 0.9;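 also: cortisol secreted into medium quantified by LC-MS/MS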); conditions: actives raise or lower the signal
Outline: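 Forskolin 10 uM 48 h prestim → test cmpd in DMSO (0.1% final) 48 h → medium MTBE-extracted → LC-MS/MS cortisol vs 7-pt std curve. Gain/loss of signal fitted vs DMSO. MTT viability in same wells.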

[9] = CEETOX_H295R_DOC: CeeTox H295R High-throughput Steroidogenesis Assay for DOC (AID 2283439; active = hit-call score of the fitted dose curve at least 0.9, where 1 is the maximum; inactive = score below 0.9); conditions: actives raise or lower the signal
Outline: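 Readout: 11-deoxycorticosterone in culture medium by reverse-phase C18 HPLC with ESI+ tandem MS after MTBE extraction. Cells: H295R, forskolin-primed (10 uM, 48 h), chemical-treated 48 h; DMSO 0.1% final. Activity fitted bidirectionally versus DMSO.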

[10] = CEETOX_H295R_ANDR: CeeTox H295R High-throughput Steroidogenesis Assay for Androstenedione (ANDR) (AID 2283436; active = hit-call score of the fitted dose curve at least 0.9, where 1 is the maximum; inactive = score below 0.9;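 also: human H295R adrenal cells exposed for 48 h with androstenedione measured in medium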); conditions: actives raise or lower the signal
Experimental: CEETOX_H295R is a cell-based, multiplexed-readout assay that uses H295R, a human adrenal gland cell line, with measurements taken at 48 hours after chemical dosing in a 96-well plate.CEETOX_H295R_ANDR is one of 23 assay component(s) measured or calculated from the CEETOX_H295R assay. It is designed to make measurements of hormone induction, a form of inducible reporter, as detected with absorbance signals by HPLC-MS-MS technology.Data from the assay component CEETOX_H295R_ANDR was analyzed into 1 assay endpoint. This assay endpoint, CEETOX_H295R_ANDR, was analyzed with bidirectional fitting relative to DMSO as the negative control and baseline of activity. […] To generalize the intended target to other relatable targets, this assay endpoint is annotated to the steroid hormone intended target family, where the subfamily is androgens.
Cell culture and media preparation procedures were conducted in accordance with OECD Test No. 456 guidelines, with minor modifications. H295R cells (ATCC CRL-2128) were expanded for 5 passages and frozen in batches in liquid nitrogen. Prior to the steroidogenesis assay, H295R cells were thawed and passed at least 4 times. The maximum passage was 10. Cells were maintained in a 1:1 mixture of DMEM/F12 supplemented with 5ml/L ITS+ Premix (BD Bioscience) and 12.5 ml/L Nu-Serum (BD Bioscience). After seeding cells into 96-well plates at 50-60% confluency, cells were allowed to adhere overnight. […] Test chemicals were incubated for 48 hours, then the medium was removed and split into 2 vials containing approximately 75uL each, and stored at -80 C prior to hormone analysis. For steroid quantification, media samples were shipped to OpAns, LLC (Durham, NC) on dry ice, and samples were thawed to room temperature prior to liquid-liquid extraction. Steroid hormones were extracted from media samples using methyl tertbutyl ether (MTBE). An extra derivatization with dansyl chloride was included for estrogen (estrone and estradiol) detection only. Steroid hormones were separated by HPLC, eluted using a reverse phase C18 gradient with electrospray positive ionization, followed by quantification by tandem mass spectrometry (MS/MS). Data were acquired on a MassHunter Workstation Acquisition version B03.01 (Agilent Technologies, Inc.) and processed using MassHunter Quantitative Analysis for QQQ. Accuracy was determined for each hormone analyte from 3 standards to determine upper and lower limits of quantification (ULOQ and LLOQ, respectively) using a 7-point standard curve. Precision and accuracy of the extraction and quantification methods were calculated as the percent relative standard deviation (%RSD) of the spiked standards and percent spiked standard recovered, respectively. […] Test medium was removed following chemical exposure, and cell viability was evaluated in the same wells by MTT. MTT procedures were as follows: after removal of test medium, 500 uL of 0.5 mg/ml of 3-[4,5-dimethylthiazol-2-y]2,5-diphenyltetrazoliumbromide solution was added to the cells. Following a 4-hour incubation at 37 C and 5% CO2 to allow formazan-crystal formation, the MTT solution was removed and blue formazan salt crystals were solubilized using 500uL anhydrous isopropanol with shaking for 20 minutes. Absorbance was read at 570 and 650nm using a Packard Fusion microplate reader. Background correction of absorbance units was used to determine percent change relative to controls. […] When a test chemical reduced cell viability to 20% - 70%, the test chemical was diluted 10-fold and re-evaluated, but if cell viability was <20%, then the test chemical was diluted 100-fold and re-evaluated. Test chemical dilutions were made until cell viability was >/=70%. MTT assays were also conducted for duplicates of all concentrations of chemicals tested in concentration-response studies.

Measured: AC50

CCOc1cccc(C2(N3CCN(c4ccccc4)CC3)CCC(C)CC2)c1 (stereo unspecified)
active: [5] 81.7 µM | [6] 35.7 µM | [7] 23.6 µM | [9] 29.8 µM
not listed: [10]
inactive: all other assays above

Nc1ccc(Oc2ccc(N)cc2)cc1
inactive: [1] | [2] | [3] | [6]
active: [4] 24.2 µM | [5] 5.04 µM | [7] 0.493 µM | [8] 26.9 µM | [9] 1.21 µM

O=[N+]([O-])c1ccc(Oc2ccc(Cl)cc2Cl)cc1
not listed: [4] | [8] | [10]
inactive: all other assays above

O=C(N[C@H](c1ccccc1)[C@@H]1CN2CCC1CC2)c1c(Cl)ccc(C(F)(F)F)c1Cl
inactive: [2] | [3]

Cn1cc(-c2ccccc2)c(=O)c(-c2cccc(C(F)(F)F)c2)c1
not listed: [1] | [10]
inactive: all other assays above

CC(C)(C)OOC(=O)c1ccccc1
inactive: [2] | [3]

c1ccc2c(c1)-c1cccc3cccc-2c13
inactive: [1] | [2] | [3]
active: [5] 14 µM | [6] 30.7 µM

CCCCCOC(=O)c1ccccc1C(=O)OCCCCC
not listed: [8] | [10]
inactive: all other assays above

COc1cc(C=O)cc2c1[C@H](COC(N)=O)[C@]1(OC(C)=O)ON2C[C@H]2[C@@H]1N2C(C)=O
inactive: [2] | [3]

O=C(Nc1ccccc1)c1ccccc1I
active: [4] 27.8 µM | [5] 32.3 µM | [6] 40.9 µM | [9] 25.7 µM
not listed: [1]
inactive: all other assays above

ClC1=C(Cl)[C@]2(Cl)[C@H]3[C@H]([C@@H]4C=C[C@H]3C4)[C@@]1(Cl)C2(Cl)Cl
inactive: [2] | [3]

Nc1cc(Cl)cc(C(=O)O)c1Cl
inactive: [2] | [3]

Cc1cccc(N)c1N
active: [2] 31.9 µM and 66.9 µM | [5] 27 µM | [6] 18.5 µM
not listed: [10]
inactive: all other assays above

OCCCBr
inactive: [2] | [3]

[O-][Cl+]O
inactive: [2] | [3]

Nc1ccc(N=Nc2ccccc2)cc1
active: [4] 36.7 µM | [5] 50 µM | [6] 12.6 µM | [8] 68.7 µM | [9] 12.8 µM
inactive: [2] | [3] | [7]

CC(C)N(Cc1ccccc1)C(=O)C(C)(C)C
inactive: [2] | [3] | [5] | [6] | [10]
